The target of test [1] is Sphingosine kinase 1 (Homo sapiens) (UniProt Q9NYA1). The settings on record: at 1 µM.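 Also: mean SPHK1 inhibition value reported from the GSK PKIS kinase panel screen.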
The target of test [2] is T1, Sphingosine kinase 2 (Homo sapiens) (UniProt Q9NRA0).
T1 sequence (whole entry): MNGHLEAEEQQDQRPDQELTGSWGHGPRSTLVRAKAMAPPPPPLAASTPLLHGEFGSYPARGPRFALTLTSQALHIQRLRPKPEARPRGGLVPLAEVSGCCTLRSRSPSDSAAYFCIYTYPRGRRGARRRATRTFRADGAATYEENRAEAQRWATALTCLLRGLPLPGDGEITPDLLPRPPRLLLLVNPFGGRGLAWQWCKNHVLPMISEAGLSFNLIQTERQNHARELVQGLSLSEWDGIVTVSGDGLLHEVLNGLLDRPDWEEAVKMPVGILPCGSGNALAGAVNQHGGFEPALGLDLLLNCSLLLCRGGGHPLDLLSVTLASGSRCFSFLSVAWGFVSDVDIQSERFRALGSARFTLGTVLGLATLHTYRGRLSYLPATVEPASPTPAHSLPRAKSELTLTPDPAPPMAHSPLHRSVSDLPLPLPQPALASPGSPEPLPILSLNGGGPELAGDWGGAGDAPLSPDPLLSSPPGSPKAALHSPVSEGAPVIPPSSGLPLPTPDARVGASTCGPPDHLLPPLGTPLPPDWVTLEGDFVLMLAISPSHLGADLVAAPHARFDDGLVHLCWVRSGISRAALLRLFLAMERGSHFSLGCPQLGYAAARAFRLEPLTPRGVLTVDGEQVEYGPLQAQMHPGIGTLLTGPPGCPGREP
The settings on record: at 0.1 µM.

In test [3] the target is T1, Sphingosine kinase 2 (Homo sapiens). The settings on record: at 1 µM.
For test [4], the target named is Casein kinase II subunit alpha (Homo sapiens) (UniProt P68400). To be noted: at 0.1 µM.
Test [5] has the same target. The settings on record: at 1 µM.
Test [6] has as its target T2, Inhibitor of nuclear factor kappa-B kinase subunit alpha (Homo sapiens) (UniProt O15111).
T2 sequence (whole entry): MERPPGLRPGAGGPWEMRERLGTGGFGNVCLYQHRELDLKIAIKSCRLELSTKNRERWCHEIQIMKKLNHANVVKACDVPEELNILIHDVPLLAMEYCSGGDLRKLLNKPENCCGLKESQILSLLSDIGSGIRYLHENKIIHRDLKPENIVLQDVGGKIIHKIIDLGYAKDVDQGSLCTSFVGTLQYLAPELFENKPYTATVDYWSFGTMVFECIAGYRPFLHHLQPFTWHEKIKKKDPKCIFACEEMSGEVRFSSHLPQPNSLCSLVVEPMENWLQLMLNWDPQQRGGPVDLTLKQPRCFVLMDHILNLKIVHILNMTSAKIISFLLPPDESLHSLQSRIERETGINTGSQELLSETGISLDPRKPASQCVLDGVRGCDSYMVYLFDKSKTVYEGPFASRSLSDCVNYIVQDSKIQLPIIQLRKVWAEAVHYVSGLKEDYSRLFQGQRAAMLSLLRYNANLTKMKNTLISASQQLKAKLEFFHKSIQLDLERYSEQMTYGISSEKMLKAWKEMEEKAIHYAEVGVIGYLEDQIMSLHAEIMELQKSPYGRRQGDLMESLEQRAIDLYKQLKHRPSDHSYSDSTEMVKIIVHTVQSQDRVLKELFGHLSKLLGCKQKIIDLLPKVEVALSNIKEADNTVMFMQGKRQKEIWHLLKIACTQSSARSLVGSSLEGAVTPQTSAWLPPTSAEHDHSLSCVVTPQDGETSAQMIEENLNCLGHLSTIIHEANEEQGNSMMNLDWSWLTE
To be noted: at 0.1 µM.

Test [7] addresses T2, Inhibitor of nuclear factor kappa-B kinase subunit alpha (Homo sapiens). The settings on record: at 1 µM.
In test [8] the target is T3, Inhibitor of nuclear factor kappa-B kinase subunit beta (Homo sapiens) (UniProt O14920).
T3 sequence (whole entry): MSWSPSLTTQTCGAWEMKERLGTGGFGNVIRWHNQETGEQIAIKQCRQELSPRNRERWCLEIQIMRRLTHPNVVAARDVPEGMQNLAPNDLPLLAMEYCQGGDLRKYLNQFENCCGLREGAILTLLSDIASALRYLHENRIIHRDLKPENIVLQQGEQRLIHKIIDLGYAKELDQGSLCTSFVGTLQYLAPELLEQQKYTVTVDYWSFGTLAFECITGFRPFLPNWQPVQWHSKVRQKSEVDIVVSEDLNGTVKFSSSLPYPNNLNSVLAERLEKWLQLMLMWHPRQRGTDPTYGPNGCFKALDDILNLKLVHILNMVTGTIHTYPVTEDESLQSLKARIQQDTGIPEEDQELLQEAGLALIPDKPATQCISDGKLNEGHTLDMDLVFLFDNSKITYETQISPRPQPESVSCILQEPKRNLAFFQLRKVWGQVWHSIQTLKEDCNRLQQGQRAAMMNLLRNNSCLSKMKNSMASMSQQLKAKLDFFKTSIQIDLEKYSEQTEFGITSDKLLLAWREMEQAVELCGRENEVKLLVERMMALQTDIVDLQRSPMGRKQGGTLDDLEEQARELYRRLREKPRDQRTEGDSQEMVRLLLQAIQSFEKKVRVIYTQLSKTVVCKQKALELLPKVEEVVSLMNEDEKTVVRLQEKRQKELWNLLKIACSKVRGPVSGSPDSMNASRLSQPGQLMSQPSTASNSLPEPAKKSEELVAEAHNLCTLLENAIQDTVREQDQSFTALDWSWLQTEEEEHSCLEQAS
The settings on record: at 0.1 µM.

For test [9], the target named is T3, Inhibitor of nuclear factor kappa-B kinase subunit beta (Homo sapiens). To be noted: at 1 µM.
The target of test [10] is T4, Inhibitor of nuclear factor kappa-B kinase subunit epsilon (Homo sapiens) (UniProt Q14164).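 Also: mean inhibition of IKKε reported, from the GSK PKIS dataset.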
T4 sequence (whole entry): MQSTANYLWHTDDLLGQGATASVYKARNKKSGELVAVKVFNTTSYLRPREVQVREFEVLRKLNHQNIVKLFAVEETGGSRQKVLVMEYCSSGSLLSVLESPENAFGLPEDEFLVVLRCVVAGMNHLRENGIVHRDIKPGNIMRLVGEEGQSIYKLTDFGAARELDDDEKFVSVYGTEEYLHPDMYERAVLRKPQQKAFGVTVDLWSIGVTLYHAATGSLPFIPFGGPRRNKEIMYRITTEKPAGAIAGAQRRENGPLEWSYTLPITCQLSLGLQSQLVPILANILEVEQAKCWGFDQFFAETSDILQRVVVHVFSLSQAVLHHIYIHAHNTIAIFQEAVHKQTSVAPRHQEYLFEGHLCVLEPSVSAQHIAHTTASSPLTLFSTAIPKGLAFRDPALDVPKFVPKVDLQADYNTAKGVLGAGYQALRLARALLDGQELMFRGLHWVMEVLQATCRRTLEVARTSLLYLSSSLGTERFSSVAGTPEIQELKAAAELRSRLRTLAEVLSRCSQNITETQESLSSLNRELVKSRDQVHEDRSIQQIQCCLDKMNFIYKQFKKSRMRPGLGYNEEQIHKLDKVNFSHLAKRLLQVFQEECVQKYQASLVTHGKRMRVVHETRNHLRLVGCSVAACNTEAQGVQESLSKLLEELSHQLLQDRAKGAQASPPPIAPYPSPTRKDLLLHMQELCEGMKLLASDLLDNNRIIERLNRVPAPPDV
The settings on record: at 0.1 µM.

Sphingosine kinase 1 (Homo sapiens), sequence (Q9NYA1 whole entry): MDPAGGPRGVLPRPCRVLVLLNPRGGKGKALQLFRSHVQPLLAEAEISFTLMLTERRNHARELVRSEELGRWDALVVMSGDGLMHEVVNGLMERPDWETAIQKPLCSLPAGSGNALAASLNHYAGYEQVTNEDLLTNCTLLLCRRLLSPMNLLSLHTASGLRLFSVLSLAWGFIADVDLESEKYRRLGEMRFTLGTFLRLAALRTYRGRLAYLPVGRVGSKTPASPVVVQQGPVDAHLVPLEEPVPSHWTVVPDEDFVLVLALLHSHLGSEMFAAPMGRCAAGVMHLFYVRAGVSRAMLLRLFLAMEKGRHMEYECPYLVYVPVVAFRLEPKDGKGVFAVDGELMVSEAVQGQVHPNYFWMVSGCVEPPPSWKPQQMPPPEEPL
Casein kinase II subunit alpha (Homo sapiens), sequence (P68400 whole entry, looked up): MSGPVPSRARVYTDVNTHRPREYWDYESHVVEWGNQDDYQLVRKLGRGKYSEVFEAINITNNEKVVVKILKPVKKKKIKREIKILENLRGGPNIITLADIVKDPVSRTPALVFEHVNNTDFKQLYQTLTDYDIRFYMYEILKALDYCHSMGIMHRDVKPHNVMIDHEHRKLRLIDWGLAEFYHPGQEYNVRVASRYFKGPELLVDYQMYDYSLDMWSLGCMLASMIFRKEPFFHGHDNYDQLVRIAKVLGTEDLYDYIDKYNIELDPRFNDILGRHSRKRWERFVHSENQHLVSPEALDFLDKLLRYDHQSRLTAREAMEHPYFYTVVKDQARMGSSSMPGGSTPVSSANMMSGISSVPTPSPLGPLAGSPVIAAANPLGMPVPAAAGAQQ

In general, inhibition refers to the relative decrease from the control value, in per cent. Regarding `Cc1ccc(NC(=O)CC2CC2)cc1-c1ccc(C(=O)NCC2CC2)cc1`, the inhibition in test [1] is -1.09%; in [2] it was 0.51%; in [3] it was -0.13%; in test [4], 4.55%; in test [5], 8.23%; in [6], 0.25%. Moreover, the inhibition in test [7] came out at 1.31%; in test [8] it was 3.09%; in [9] it was 3.67%; in test [10], 4.09%.

As for `ON=C1CCc2cc(-c3nc(C4CCNCC4)[nH]c3-c3ccncc3)ccc21`, the inhibition was -2.71% in test [1]; 0.13% in [2]; -0.91% in test [3]; -3.67% in [4]; -3.6% in test [5]; -9.89% in [6]. Further, the inhibition was -1.59% in test [7], 6.16% in test [8], 4.62% in [9] and 1.88% in [10].

For the compound `CC(C)c1ccc(Nc2nccc(-c3cnn4ncccc34)n2)cc1`, the inhibition is 7.28% in test [1]; 0.26% in test [2]; -0.48% in [3]; 10.7% in test [4]; 43.4% in test [5]; 18.7% in [6]. Moreover, the inhibition was 64.1% in test [7], 7.7% in [8], 23% in test [9] and 4.12% in test [10].

For `CC(C)c1ccc2c(c1)NC(=O)/C2=N/Nc1ccc(S(N)(=O)=O)cc1`, the inhibition was -1.85% in test [1]; 0.61% in test [2]; 1.73% in test [3]; 4.26% in test [4]; 0.39% in [5]; -1.84% in [6]. For the same compound, the inhibition in test [7] was -4.08%; in test [8], 1.01%; in [9] it was 0.14%; in test [10], -1.18%.

Regarding `COc1cc2ncnc(Nc3ccc(C)c(O)c3)c2cc1OC`, the inhibition in test [1] was -3.1%; in test [2], -0.83%; in test [3] it was 0.12%; in [4], 2.65%; in test [5], 6.37%; in [6], 7.19%. Further, the inhibition turned out to be 11.6% in test [7], 6.42% in test [8], 6.01% in test [9] and 5.22% in [10].

Turning to `NS(=O)(=O)c1cccc(Nc2cc(-c3ccc(F)cc3)n[nH]2)c1`, the inhibition in test [1] was -0.2%; in [2], 0.87%; in test [3], -0.06%; in test [4], 5.22%; in test [5], 13.6%; in test [6], 4.35%. Moreover, the inhibition in [7] stood at 11.3%; in [8], 5.51%; in test [9], 4.5%; in [10] it was 8.55%.

As for `O=C1Nc2ccc(-c3cccnc3)cc2C1=Cc1cc(Br)c(O)c(Br)c1`, the inhibition is -0.37% in [1]; 0.41% in test [2]; -1.79% in test [3]; 4.96% in test [4]; 14.5% in test [5]; 5.26% in test [6]. Further, the inhibition worked out at 7.66% in test [7], 4.92% in [8], 2.14% in [9] and 3.51% in test [10].

Take `C[C@@H](Oc1cc(-n2cnc3ccc(OC[C@@H](O)CO)cc32)sc1C(N)=O)c1ccccc1Cl`: the inhibition in [1] was 0.3%; in test [2], 0%; in test [3], 0.27%; in [4], 1.09%; in test [5], 10.2%; in test [6], -0.83%. For the same compound, the inhibition in [7] is -3.48%; in [8] it was -3.56%; in test [9], -1.92%; in test [10], -2.16%.

`COc1ccc2ncnc(Nc3ccc(OCc4ccccc4)cc3)c2c1`: the inhibition in test [1] was -2.59%; in test [2], 0.06%; in [3] it was 0.29%; in test [4] it was 3.44%; in test [5] it was 7.23%; in [6], 2.22%. Also, the inhibition in [7] was -0.08%; in test [8] it was 2.67%; in test [9], 3.67%; in [10], 3.74%.

For `O=C1Nc2ccccc2/C1=C/Nc1ccc2[nH]c(=O)[nH]c2c1`, the inhibition in test [1] is -0.67%; in test [2], -0.03%; in test [3], -2.68%; in test [4] it was 3.81%; in test [5], 13.9%; in test [6], 12.9%. Besides, the inhibition amounted to 10.2% in test [7], 7.85% in test [8], 11.6% in [9] and 8.71% in test [10].

For the origin of these results see ChEMBL document CHEMBL1961873, “Compounds: GSK PKIS; Assays: Nanosyn kinase panel” (2012).
